# In the supplement of paper PMC8728848:
# This is one part of a sample in which the strongest signals are shown more often than they occur.
# B1: Awp1 (Candida glabrata) (protein)
# chain: MSLITIFAFLIKATLVLSLDILTPTTLTGDQTFNEDVSVVSSLTLNDGSQYLFNNLLQIAPSSASVTANALAAVSVFTFSLPPSSSLSNSGTLIISNSNTGPSTEQHIVITPNVMANTGTITLSLAHTNTDSSSTLIIDPVTFYNTGTINYESIGSETNDPSLTGNILSIGSSGRTLQNLGTINLNAANSYYLLGTITENSGSINVQKGFLYVNALDFIGNTINLSTTTALAFISPVSQVVRVRGVFFGNIIASVGSSGTFSYNTQTGILTVTTNGVYSYDIGCGYNPALMSGQQETLSFQGNPYDTFLVLVNQPIPSDLTCAAVSSSITPSSSVEPSSSVVPSSSVEPSSSVEPSSSVEPSSSVEPSSSVEPSSSVEPSSSVEPSSSVEPSSSVEPSSSVEPSSSVEPSSSVEPSSSVEPSSSVEPSSSVEPSSSVEPSSSVEPSSSVEPSSSVEPSSLIVPSSSVEPSSSVLPSSSVVPSSSVEPSTPPIPSSSVEPSSSVVPSSPAVPSSSVEPSTPPIPSSSVVSASVFDTSSTLPSSPSVPPSSVSPSTISTPSSSAAPSSFCPTCVSSGTPPAPSSSAIVPTSSAGGGNGGDNREPGAAGQPGAAGQPGAAGQPGAAGQPGAAGQPGAAGQPGAAGQPGAAGQPGAAGQPGAAGQPGAGFGVGSEQPTPGAGAGSGSADGNQSGTGSGTGNGQQGSGQAGSGQAGSGQEGSGQAGSGQAGSGQAGSGQAGSGQAGLDNTASGQSEGGQASAMDGDQSGRDGQSNSGSLLQPNAQQGTGSGTGSDIGADQASGESPGQIGDAQPGSGTDQSSGRHSLAAEARTSQSHSLAADARTRSTTRQTSVIAPDTAPGTASGTAPGTAPGTAVVTTFHGCGTVNHKGMINILLALALLVLL
# Legend:
# Assay in all cases: glycan array binding signal (z-score within array); higher = stronger binding
# Conditions in all cases: glycan notation: IUPAC condensed, linker removed
# [1] = target: Fuc(a1-2)Gal(b1-3)GalNAc(b1-3)Gal(a1-4)Gal(b1-4)Glc
# Outline: (§1)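 The binding signal is a Z-score computed within each array. Data were drawn from 3228 arrays in the Consortium for Functional Glycomics database, restricted to those with a known protein sequence. Scores were averaged over arrays of the same protein sequence at different concentrations or buffers, and over linkers, and negative values can be taken as non-binding.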
# [2] = target: Fuc(a1-2)Gal(b1-3)GlcNAc(b1-2)Man(a1-3)[Fuc(a1-2)Gal(b1-3)GlcNAc(b1-2)Man(a1-6)]Man(b1-4)GlcNAc(b1-4)GlcNAc
# Outline: as §1
# [3] = target: Fuc(a1-2)Gal(b1-3)GlcNAc(b1-3)Gal(b1-4)Glc
# Outline: as §1
# [4] = target: Fuc(a1-2)Gal(b1-3)GlcNAc(b1-3)GalNAc
# Outline: as §1
# [5] = target: Fuc(a1-2)Gal(b1-3)[Fuc(a1-4)]GlcNAc
# Outline: as §1
# [6] = target: Fuc(a1-2)Gal(b1-3)[Fuc(a1-4)]GlcNAc(b1-3)[Gal(b1-4)GlcNAc(b1-6)]Gal(b1-4)Glc
# Outline: as §1
# [7] = target: Fuc(a1-2)Gal(b1-4)GlcNAc(b1-3)Gal(b1-4)GlcNAc(b1-3)Gal(b1-4)GlcNAc
# Outline: as §1
# [8] = target: Fuc(a1-2)Gal(b1-4)[Fuc(a1-3)]GlcNAc(b1-3)[Neu5Ac(a2-6)Gal(b1-4)GlcNAc(b1-6)]Gal(b1-4)Glc
# Outline: as §1
# [9] = target: Fuc(a1-2)Gal3S(b1-4)GlcNAc
# Outline: as §1
# [10] = target: Fuc(a1-2)[Gal(a1-3)]Gal(b1-3)GalNAc(b1-3)Gal(a1-4)Gal(b1-4)Glc
# Outline: as §1
# [11] = target: Fuc(a1-2)[Gal(a1-3)]Gal(b1-3)GlcNAc
# Outline: as §1
# [12] = target: Fuc(a1-2)[Gal(a1-3)]Gal(b1-4)GlcNAc(b1-3)GalNAc
# Outline: as §1
# [13] = target: Fuc(a1-2)[GalNAc(a1-3)]Gal(b1-3)GalNAc(b1-3)Gal(a1-4)Gal(b1-4)Glc
# Outline: as §1
# [14] = target: Fuc(a1-2)[GalNAc(a1-3)]Gal(b1-4)[Fuc(a1-3)]GlcNAc
# Outline: as §1
# [15] = target: Fuc(a1-3)[Gal(b1-4)]GlcNAc(b1-2)Man(a1-3)[Fuc(a1-3)[Gal(b1-4)]GlcNAc(b1-2)Man(a1-6)]Man(b1-4)GlcNAc(b1-4)[Fuc(a1-6)]GlcNAc
# Outline: as §1
# Gal(a1-4)Gal(b1-4)Glc = target: Gal(a1-4)Gal(b1-4)Glc
# Outline: as §1
# Gal(a1-4)Gal(b1-4)GlcNAc = target: Gal(a1-4)Gal(b1-4)GlcNAc
# Outline: as §1
# [16] = target: Gal(a1-4)Gal(b1-4)GlcNAc(b1-3)Gal(b1-4)Glc
# Outline: as §1
# Gal(b1-2)Gal = target: Gal(b1-2)Gal
# Outline: as §1
# [17] = target: Gal(b1-3)GalNAc(a1-3)[Fuc(a1-2)]Gal(b1-4)Glc
# Outline: as §1
# [18] = target: Gal(b1-3)GalNAc(b1-4)[Neu5Ac(a2-3)]Gal(b1-4)Glc
# Outline: as §1
# [19] = target: Gal(b1-3)GlcNAc(b1-2)[Gal(b1-3)GlcNAc(b1-6)]Man(a1-6)[Gal(b1-3)GlcNAc(b1-2)Man(a1-3)]Man(b1-4)GlcNAc(b1-4)GlcNAc
# Outline: as §1
# [20] = target: Gal(b1-3)GlcNAc(b1-3)Gal(b1-4)GlcNAc(b1-6)[Gal(b1-3)GlcNAc(b1-3)]Gal(b1-4)Glc
# Outline: as §1
# [21] = target: Gal(b1-3)[Neu5Ac(a2-6)]GalNAc
# Outline: as §1
# [22] = target: Gal(b1-4)GlcNAc(a1-6)Gal(b1-4)GlcNAc
# Outline: as §1
# [23] = target: Gal(b1-4)GlcNAc(b1-2)Man(a1-6)[GlcNAc(b1-2)Man(a1-3)]Man(b1-4)GlcNAc(b1-4)GlcNAc
# Outline: as §1
# [24] = target: Gal(b1-4)GlcNAc(b1-2)[Gal(b1-4)GlcNAc(b1-4)]Man(a1-3)[Gal(b1-4)GlcNAc(b1-2)Man(a1-6)]Man(b1-4)GlcNAc(b1-4)GlcNAc
# Outline: as §1
# [25] = target: Gal(b1-4)GlcNAc(b1-2)[Gal(b1-4)GlcNAc(b1-4)]Man(a1-3)[GlcNAc(b1-4)][Gal(b1-4)GlcNAc(b1-2)Man(a1-6)]Man(b1-4)GlcNAc(b1-4)GlcNAc
# Outline: as §1
# [26] = target: Gal(b1-4)GlcNAc(b1-3)Gal(b1-4)GlcNAc(b1-3)Gal(b1-4)GlcNAc(b1-3)Gal(b1-4)GlcNAc(b1-2)Man(a1-3)[Gal(b1-4)GlcNAc(b1-3)Gal(b1-4)GlcNAc(b1-3)Gal(b1-4)GlcNAc(b1-3)Gal(b1-4)GlcNAc(b1-2)Man(a1-6)]Man(b1-4)GlcNAc(b1-4)[Fuc(a1-6)]GlcNAc
# Outline: as §1
# [27] = target: Gal(b1-4)GlcNAc(b1-3)Gal(b1-4)GlcNAc(b1-6)[Gal(b1-3)]GalNAc
# Outline: as §1
# [28] = target: Gal(b1-4)GlcNAc(b1-3)[Gal(b1-4)GlcNAc(b1-6)]Gal(b1-4)GlcNAc
# Outline: as §1
binder,measurement,setting,value
B1,glycan array binding signal (z-score),[1],-0.191
same,glycan array binding signal (z-score),[2],3.11
same,glycan array binding signal (z-score),[3],-0.568
same,glycan array binding signal (z-score),[4],-0.915
same,glycan array binding signal (z-score),[5],0.456
same,glycan array binding signal (z-score),[6],2.29
same,glycan array binding signal (z-score),[7],0.341
same,glycan array binding signal (z-score),[8],0.4
same,glycan array binding signal (z-score),[9],0.168
same,glycan array binding signal (z-score),[10],-0.456
same,glycan array binding signal (z-score),[11],-0.399
same,glycan array binding signal (z-score),[12],-1.3
same,glycan array binding signal (z-score),[13],0.017
same,glycan array binding signal (z-score),[14],-1.15
same,glycan array binding signal (z-score),[15],2.28
same,glycan array binding signal (z-score),Gal(a1-4)Gal(b1-4)Glc,2.6
same,glycan array binding signal (z-score),Gal(a1-4)Gal(b1-4)GlcNAc,1.02
same,glycan array binding signal (z-score),[16],0.176
same,glycan array binding signal (z-score),Gal(b1-2)Gal,-1.15
same,glycan array binding signal (z-score),[17],3.43
same,glycan array binding signal (z-score),[18],-0.686
same,glycan array binding signal (z-score),[19],2.35
same,glycan array binding signal (z-score),[20],2.29
same,glycan array binding signal (z-score),[21],-0.433
same,glycan array binding signal (z-score),[22],3
same,glycan array binding signal (z-score),[23],0.086
same,glycan array binding signal (z-score),[24],-0.236
same,glycan array binding signal (z-score),[25],-0.307
same,glycan array binding signal (z-score),[26],2.42
same,glycan array binding signal (z-score),[27],0.7
same,glycan array binding signal (z-score),[28],-0.342
